Wnt act – activators of Wnt/beta-catenin signaling; actives 1.2% (n = 300,000); Wnt/beta-catenin reporter cell assay, activator, plate reader; activation, % at 9.35 µM; in the data active = activation above about 30%, passing the limit was not always enough; inconclusive = no clear call, values can overlap the other calls
esBAF inh – SWI/SNF esBAF complex inhibition; mouse ES cells, Bmi1-luciferase knock-in reporter, 24 h; 100% = twice the neutral-well signal; reporter increase, % at 12.5 µM; actives 2% (n = 350,000); AID 602393; in the data active = activation above about 40%; inconclusive = no clear call, values can overlap the other calls;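 also: a rise in the Bmi1 reporter signal indicates esBAF inhibition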
GAA850 FXN act – activators of GAA850 frataxin (FXN) promoter. HEK293 lucGAA850 FXN promoter luciferase reporter, 24 h; percent of 10 µM SAHA response. actives 0.56% (n = 360,000). activation, % at 6 µM;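 active = activation above the average of all compounds screened plus 3 SD, cutoff fixed separately per campaign, cut at about 7.5% in these data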
MITF TRPM1 HTS – increases MITF-driven TRPM1 promoter luciferase signal. actives 0.75% (n = 300,000). activation, % at 12.5 µM. SK-MEL-5 TRPM1-promoter luciferase, 24 h; % of positive control, neutral wells = 0;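 active = mean activation of at least 80% with every replicate also reaching 80%; inconclusive = mean reaches 80% but some replicate falls short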
Of the large screens only hits and unclear results are named; the others gave an inactive call; ! = not confirmed by another sample. Shown are actives, neighbours in structure and some others; about 2.8% of the full set was active somewhere.

C/C(=N\NC(=O)c1ccc(CN2CCOCC2)cc1)c1ccc(NC(=O)c2ccccc2)cc1	esBAF inh 66
CCOC(=O)CSc1nc(C)c2cc(OC)ccc2n1	none (no result: Wnt act)
C[C@H]1CN([C@@H](C)CO)C(=O)c2cccc(N(C)C)c2O[C@@H]1CN(C)Cc1ccc(C(=O)O)cc1	none (no result: Wnt act, GAA850 FXN act, MITF TRPM1 HTS)
Cc1cc(C(=O)Nc2cc(C(C)(C)C)on2)c(C)o1	Wnt act 42, esBAF inh 63, MITF TRPM1 HTS 89
O=C1CCN(c2ncccc2[N+](=O)[O-])CC1	none (no result: esBAF inh)
C/C(=N/NC(=O)Nc1ccccc1)c1ccc(C)cc1	none
Fc1ccccc1-c1cc2ncccc2cn1	Wnt act 34
COc1ccc(CN(C)C[C@@H]2Oc3ccc(NC(=O)Cc4cn(C)c5ccccc45)cc3C(=O)N([C@@H](C)CO)C[C@@H]2C)cc1	none (no result: Wnt act, GAA850 FXN act, MITF TRPM1 HTS)
CSc1ccccc1NC(=S)NCc1ccc(Cl)cc1	esBAF inh 59
O=C(N/N=C/c1ccc(Cl)cc1)c1ccc2c(c1)OCO2	esBAF inh 63.1
COCC(=O)Nc1ccc2c(c1)OC[C@@H](C)N(C(=O)NC(C)C)C[C@@H](C)[C@H](OC)CN(C)C2=O	none (no result: Wnt act, GAA850 FXN act, MITF TRPM1 HTS)
COc1ccc(CN(C)C[C@@H]2OCCCC[C@@H](C)Oc3ccc(NC(=O)Nc4c(C)noc4C)cc3C(=O)N([C@H](C)CO)C[C@H]2C)cc1	none (no result: Wnt act, GAA850 FXN act, MITF TRPM1 HTS)
CN(C)C(=O)C[C@@H]1C=C[C@@H](NC(=O)C2CC2)[C@@H](CO)O1	none (no result: Wnt act, GAA850 FXN act, MITF TRPM1 HTS)
CCc1nonc1NC(=O)c1oc2cc(C)c(C)cc2c1C	MITF TRPM1 HTS 86
COc1ccccc1C(=O)Nc1nnc(SCC(=O)Nc2ccc3c(c2)oc2ccccc23)s1	Wnt act 49 (no result: esBAF inh)
C[C@H](CO)N1C[C@H](C)[C@@H](CN(C)S(C)(=O)=O)Oc2ncc(/C=C/c3ccccc3)cc2C1=O	none (no result: Wnt act, GAA850 FXN act, MITF TRPM1 HTS)
Oc1cccc2cc(Nc3ccccc3)cnc12	none (no result: MITF TRPM1 HTS)
Cc1cc(C)n(-c2ccc(C(=O)OCc3ccccc3)cc2)n1	none (no result: esBAF inh)
CCCN1CCC(=O)N([C@H](CSc2ccccc2)CC(C)C)CC1	MITF TRPM1 HTS 92.9
Cc1noc(C)c1NC(=O)Nc1ccc2c(c1)C(=O)N([C@@H](C)CO)C[C@H](C)[C@@H](CN(C)S(C)(=O)=O)O2	none (no result: Wnt act, GAA850 FXN act, MITF TRPM1 HTS)
CCOc1ccc(-c2cn(-c3ccc(OC)cc3)c(SC)n2)cc1	esBAF inh 65, MITF TRPM1 HTS inconclusive (no result: Wnt act)
C[C@@H]1CCCCO[C@H](CN(C)C)[C@@H](C)CN([C@@H](C)CO)C(=O)c2cc(NS(=O)(=O)c3ccc(F)cc3)ccc2O1	none (no result: Wnt act, GAA850 FXN act, MITF TRPM1 HTS)
COc1ccc(OCCn2c(=O)sc3ccccc32)cc1	none (no result: esBAF inh)
COc1ccccc1N1CCN(c2ccc3ccccc3n2)CC1	MITF TRPM1 HTS 108
CCc1ccc(C(=O)/C=C/c2cnn(C)c2C)s1	esBAF inh 55 (no result: MITF TRPM1 HTS)
COc1ccc(NC(=O)c2ccc(OCC3CCCO3)cc2)cc1OC (stereo unspecified)	esBAF inh 51
O=C(Nc1ccc2c(c1)OCO2)Nc1ccccn1	Wnt act 55 (no result: esBAF inh)
Cc1nc2c(-c3ccccc3)cnn2c(N)c1-c1ccccc1	none
Cc1nn(-c2ccccc2)c2sc(C(=O)N3CCOCC3)cc12	esBAF inh 44 (no result: Wnt act)
Cn1c2ccccc2c2cc([N+](=O)[O-])ccc21	none (no result: MITF TRPM1 HTS)
CC(=O)c1sc(Nc2ccccc2)nc1C	none (no result: GAA850 FXN act, MITF TRPM1 HTS)
Cc1cc(C)cc(N(C(=O)c2nsc(Cl)c2Cl)C(C(=O)NC2CCCC2)c2ccc(O)cc2)c1 (stereo unspecified)	none (no result: esBAF inh)
COc1ccccc1NC(=O)c1oc2ccccc2c1C	esBAF inh 47 (no result: Wnt act, MITF TRPM1 HTS)
N/C(=N\OC(=O)C1CCCCC1)c1ccncc1	none (no result: Wnt act, esBAF inh)
C[C@@H]1CN([C@H](C)CO)C(=O)c2cccc(NC(=O)c3cnccn3)c2O[C@@H]1CN(C)CC1CC1	none (no result: Wnt act, GAA850 FXN act, MITF TRPM1 HTS)
COc1ccc(S(=O)(=O)N(C)C[C@@H]2Oc3ccc(NS(C)(=O)=O)cc3C(=O)N([C@H](C)CO)C[C@@H]2C)cc1	none (no result: Wnt act, GAA850 FXN act, MITF TRPM1 HTS)
CC(=O)c1c(C)[nH]c(C(=O)OCc2cccc(Cl)c2)c1C	esBAF inh 46.2
CC(=O)NC(NC(=S)Nc1ccc(N=Nc2ccccc2)cc1)C(Cl)(Cl)Cl (stereo unspecified)	Wnt act 47 (no result: MITF TRPM1 HTS)

Screens (PubChem BioAssay)
